This is a sample that favours compounds with a hit; in the whole collection about 3.7% have one here.
ATXN2 expr inh: Primary qHTS for Inhibitors of ATXN expression | AID 1745845, 2022 | Potency, µM (doses to about 57 µM), for inactives: at the highest dose activity change, negative = inhibition, most hits filed as inhibitors | 360,000 tested, 0.72% active | HEK-293 ATXN2-luciferase reporter, luminescence, 24 h; note: % is set by controls: 0 for no effect and ±100 for the full control effect; nearly all actives have a fitted effect of over 55% in size
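ATXN2-luciferase reporter cells (luciferase flanked by upstream and downstream ATXN2 gene portions) were treated 24 h at 37 °C with compounds at up to 57 uM. SteadyGlo luminescence gave expression; GF-AFC fluorescence gave viability.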
TGFb inhibitor: qHTS for Inhibitors of TGF-b; HepG2 CAGA-GFP TGF-b/SMAD3 reporter, GFP fluorescence, 18 h; TGF-beta stimulated, 500 pg/mL final; Potency, µM (series often up to 46.1 µM), without a hit: top-dose activity, negative = inhibition, actives largely listed as inhibitors; 410,000 tested, 1.2% active; AID 588855, 2011; note: % is set by controls: 0 for no effect and ±100 for the full control effect; nearly all actives have a fitted effect of over 65% in size
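Inhibition of TGF-beta-driven CAGA-GFP reporter expression in HEPG2 cells is measured by cellular GFP fluorescence after 18 h stimulation with 500 pg/mL recombinant TGF-beta in 1% FBS medium at 37 degrees C.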
GLP-1R inv ag: qHTS of GLP-1 Receptor Inverse Agonists (Inhibition Mode). 410,000 tested, 1.6% active. Glucagon-like peptide 1 receptor (Homo sapiens), P43220. HEK293 GLP-1R CRE-luciferase, luminescence, 24 h; GLP-1R form is constitutively active. Potency, µM (titrated, usually from 38.3 µM), for the others: at the highest dose activity change, negative = inhibition, hits mostly inhibitors; note: % is set by controls: 0 for no effect and ±100 for the full control effect; nearly all actives have a fitted effect of over 55% in size
Target sequence (P43220 whole entry, looked up): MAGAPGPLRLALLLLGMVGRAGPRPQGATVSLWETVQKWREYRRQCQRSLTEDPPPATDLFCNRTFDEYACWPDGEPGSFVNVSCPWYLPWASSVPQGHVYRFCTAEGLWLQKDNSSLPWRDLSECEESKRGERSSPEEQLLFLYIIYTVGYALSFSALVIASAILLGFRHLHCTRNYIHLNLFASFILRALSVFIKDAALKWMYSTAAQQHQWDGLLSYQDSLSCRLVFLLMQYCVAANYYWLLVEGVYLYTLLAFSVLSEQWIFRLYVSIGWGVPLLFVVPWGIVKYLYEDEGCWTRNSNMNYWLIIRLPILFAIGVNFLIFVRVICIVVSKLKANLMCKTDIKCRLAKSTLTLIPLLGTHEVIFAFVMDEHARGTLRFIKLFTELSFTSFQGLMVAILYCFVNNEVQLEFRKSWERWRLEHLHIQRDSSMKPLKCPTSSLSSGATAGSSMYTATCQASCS
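Inverse agonists were sought by their lowering of basal cAMP reporter luciferase output in HEK293 cells stably carrying constitutively active human GLP-1R, after 24 h compound treatment.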
GLP-1R agonist: qHTS of GLP-1 Receptor Agonists. HEK293 GLP-1R CRE-luciferase, luminescence, 4-6 h; cells express a hypersensitive GLP-1R form. Potency, µM (doses to about 45.6 µM), for inactives: at the top dose activation, hits mostly activators. 380,000 tested, 0.007% active. AID 624172, 2012; note: % of control where 0% means no effect
HepG2 tox-1: qHTS for Inhibitors of TGF-b: Cytotox Counterscreen. 410,000 tested, 0.76% active. HepG2 CAGA-GFP viability, ATP luminescence, 18 h. Potency, µM (series often up to 46.1 µM), inactives show at the top dose activity change, negative = cytotoxicity, actives largely listed as cytotoxic
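CellTiter-Glo luminescence gave cytotoxicity after 18 hours at 37 degrees C. The cells were HepG2 CAGA-GFP in 1% FBS DMEM, stimulated with 500 pg/mL TGF-beta after compound addition. %Activity was normalised to no-cell wells (complete cell-killing) and DMSO (no toxicity), and curves were fitted and classified.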
ATXN viability: Viability Counterscreen for Primary qHTS for Inhibitors of ATXN expression; S2 cells (HEK-293 line with an ATXN2-luciferase reporter) viability, CellTiter-Fluor protease fluorescence, 24 h; Potency, µM (top dose mostly 56.7 µM), usual class: cytotoxic; 400,000 tested, 0.49% active; AID 651635, 2014; note: nearly all actives have a fitted effect of over 40% in size
TGFb confirm: qHTS for Inhibitors of TGF-b: Confirmation of Cherry Picks | shares compounds with TGFb inhibitor | HepG2 CAGA-GFP TGF-b reporter, GFP fluorescence, 18 h; cells stimulated with TGF-beta, 500 pg/mL | Potency, µM (top dose mostly 46.1 µM), inactives show top-dose activity, negative = inhibition, hits mostly inhibitors | 1,600 tested, 63% active; note: % is set by controls: 0 for no effect and ±100 for the full control effect; nearly all actives have a fitted effect of over 65% in size
HepG2 tox-2: qHTS for Inhibitors of TGF-b: Cytotox Counterscreen for Cherry Picks; Potency, µM (highest dose often 46.1 µM), inactives show at the highest dose activity, negative = cytotoxicity, actives largely listed as inhibitors; 1,600 tested, 27% active; HepG2 CAGA-GFP viability, ATP luminescence, 18 h; cells stimulated with TGF-beta, 500 pg/mL; shares compounds with TGFb inhibitor; AID 720535, 2013; note: % is set by controls: 0 for no effect and ±100 for the full control effect; nearly all actives have a fitted effect of over 70% in size
CCL64 TGFb inh: qHTS for Inhibitors of TGF-b: CCL64 Cells Orthogonal Assay for Cherry Picks. 1,600 tested, 41% active. shares compounds with TGFb inhibitor. Potency, µM (titrated, usually from 46.1 µM), without a hit: top-dose activity, negative = inhibition, actives largely listed as inhibitors. CCL64 CAGA-GFP reporter, TGF-b stimulated, GFP fluorescence, 18 h; note: nearly all actives have a fitted effect of over 65% in size
TGFb COP inh: qHTS for Inhibitors of TGF-b: Hit Validation in HepG2 Cells using COP promoter; Potency, µM (highest dose often 46.1 µM), without a hit: at the top dose activity, negative = inhibition, most hits filed as inhibitors; shares compounds with TGFb inhibitor; HepG2 COP-GFP TGF-b reporter, GFP fluorescence, 18 h; cells stimulated by added recombinant TGF-beta; 1,600 tested, 3% active; note: nearly all actives have a fitted effect of over 70% in size
Numbers without * were called inactive; i = inactive; ? = inconclusive; · = no result given. Calls come from the whole dose curve; as a rule, active = well fitted curve in the direction sought with a large enough effect; inconclusive = small, poorly fitted or top-dose-only effect, or another doubt; inactive = no such curve, though single readings can be large; an effect the other way counts as inactive or inconclusive. Potency is the fitted concentration of half-maximal effect.

SMILES	ATXN2 expr inh	TGFb inhibitor	GLP-1R inv ag	GLP-1R agonist	HepG2 tox-1	ATXN viability	TGFb confirm	HepG2 tox-2	CCL64 TGFb inh	TGFb COP inh
Cc1cccc(C(=O)Nc2ccc(C(=O)OCc3cc(=O)n4c(C)csc4n3)cc2)c1	·	?	?	·	-50%	·	·	·	·	·
CCN(CCO)C(=O)c1cnn(-c2ncc3c(n2)-c2ccccc2CCC3)c1C1CC1	·	·	·	·	·	i	·	·	·	·
CCCCCCN1C[C@H](n2cc(C3CC3)nn2)[C@@H](O)C[C@@H]1c1ccccc1	?	?	?	0%	-107%	?	·	·	·	·
O=C(CCNc1ccc(Br)cc1)c1cccc([N+](=O)[O-])c1	1%	13µM*	-28%	-2%	13%	i	18µM*	-15%	-6%	15%
Cc1ccccc1CN1[C@H]2CCCC[C@@H]2OCCS1(=O)=O	·	2%	·	·	18%	·	·	·	·	·
CC(C)(O)C#Cc1ccc([C@@H]2C[C@H]3CN(c4ccccc4)C(=O)[C@]34CCCN24)s1	?	2.2µM*	?	-4%	-10%	?	0.73µM*	?	5.2µM*	16%
O=C(C(=O)c1cc(Br)ccc1O)c1cc(Br)ccc1O	?	6.3µM*	?	1%	-35%	?	6.5µM*	12µM*	4.6µM*	81%

Compound activity from PubChem BioAssay.
